Whole data set: some 16,000 sequences, median “rpm ratio (pull-down/input)” near 0.5, cut for the highest 2% near 5.5. This is one part of a sample in which the highest values are shown more often than they occur.
Target: T1, MBP-FoxP3dN (Mus musculus, UniProt Q99JB6 188-423)
T1 sequence: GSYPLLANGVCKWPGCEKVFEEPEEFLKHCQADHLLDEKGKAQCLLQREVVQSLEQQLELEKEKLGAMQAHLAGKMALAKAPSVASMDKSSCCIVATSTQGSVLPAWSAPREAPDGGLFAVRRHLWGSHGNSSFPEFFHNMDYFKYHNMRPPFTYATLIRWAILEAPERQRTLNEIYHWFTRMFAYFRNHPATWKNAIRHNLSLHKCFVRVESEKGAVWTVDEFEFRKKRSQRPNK
Experiment: PD-seq (MBP pull-down with sequencing); 20 mM Tris-HCl pH 7.5, 100 mM NaCl, 1.5 mM MgCl2, 0.4 uM protein, 0.1 uM dsDNA library, 30 min, room temperature, amylose pull-down; high values mean tight binding
Conditions: protein: recombinant; tags: His6-MBP; chain copies: 2; dsDNA, one strand shown
Method in brief: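 A fragment of mouse FoxP3 or FoxP1 without its N-terminus, carrying a His6-MBP tag and produced in E. coli, was combined at 0.4 µM with a 0.1 µM degenerate double-stranded DNA library filled in with Klenow. The mixture sat for 30 min at room temperature in Tris pH 7.5 buffer containing NaCl and MgCl2. Protein–DNA complexes were captured on amylose resin, washed three times, and the DNA was freed with proteinase K, barcoded by PCR and sequenced on Illumina. Binding is expressed as reads-per-million enrichment of pull-down over input, with replicates pooled.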

Q: How did the binding signal turn out when “GATGATTGTTCTCCCAGCTGATGAATTGCGCCTGTCGAGTAAACAAATTTTCCTAATCTTTCTGTTCAAGCGCCATCTAC” was run?
A: 6.14 RPM ratio (pull-down/input)

Q: Which binding signal does the source give for “GATGATTGTTCTCCCAGCTGATGAATTATTTATGTCGAGTAAACAAATTTTCCTAATCTTTCTGTTCAAGCGCCATCTAC” here?
A: 2.12 RPM ratio (pull-down/input)

Q: “GATGATTGTTCTCCCAGCTGATGAATTACCCATGTCGAGTAAACAAATTTTCCTAATCTTTCTGTTCAAGCGCCATCTAC” was tested. Which binding signal did it give?
A: 0.294 RPM ratio (pull-down/input)

Q: How did the binding signal turn out when “GATGATTGTTCTCCCAGCTGATGAATTAAGTAGCTCGAGTAAACAAATTTTCCTAATCTTTCTGTTCAAGCGCCATCTAC” was run?
A: 0.874 RPM ratio (pull-down/input)

Q: “GATGATTGTTCTCCCAGCTGATGAATTTATTGATTCGAGTAAACAAATTTTCCTAATCTTTCTGTTCAAGCGCCATCTAC” was tested. Which binding signal did it give?
A: 5.78 RPM ratio (pull-down/input)

Q: “GATGATTGTTCTCCCAGCTGATGAATTGGTGAGGTCGAGTAAACAAATTTTCCTAATCTTTCTGTTCAAGCGCCATCTAC” was tested. Which binding signal did it give?
A: 0.385 RPM ratio (pull-down/input)

Q: Which binding signal does the source give for “GATGATTGTTCTCCCAGCTGATGAATTGGTTAACTCGAGTAAACAAATTTTCCTAATCTTTCTGTTCAAGCGCCATCTAC” here?
A: 0.469 RPM ratio (pull-down/input)

Q: For “GATGATTGTTCTCCCAGCTGATGAATTTGCATGATCGAGTAAACAAATTTTCCTAATCTTTCTGTTCAAGCGCCATCTAC”, which binding signal is on record?
A: 1.63 RPM ratio (pull-down/input)

Q: “GATGATTGTTCTCCCAGCTGATGAATTTATGTTGTCGAGTAAACAAATTTTCCTAATCTTTCTGTTCAAGCGCCATCTAC” was tested. Which binding signal did it give?
A: 4.93 RPM ratio (pull-down/input)

Q: For “GATGATTGTTCTCCCAGCTGATGAATTTCGCATTTCGAGTAAACAAATTTTCCTAATCTTTCTGTTCAAGCGCCATCTAC”, which binding signal is on record?
A: 6.94 RPM ratio (pull-down/input)

Q: How did the binding signal turn out when “GATGATTGTTCTCCCAGCTGATGAATTTATTATATCGAGTAAACAAATTTTCCTAATCTTTCTGTTCAAGCGCCATCTAC” was run?
A: 2.18 RPM ratio (pull-down/input)

Q: For “GATGATTGTTCTCCCAGCTGATGAATTGTTGTTGTCGAGTAAACAAATTTTCCTAATCTTTCTGTTCAAGCGCCATCTAC”, which binding signal is on record?
A: 7.65 RPM ratio (pull-down/input)

Q: For “GATGATTGTTCTCCCAGCTGATGAATTTTGTTTATCGAGTAAACAAATTTTCCTAATCTTTCTGTTCAAGCGCCATCTAC”, which binding signal is on record?
A: 7.19 RPM ratio (pull-down/input)

Q: How did the binding signal turn out when “GATGATTGTTCTCCCAGCTGATGAATTCTCTTGCTCGAGTAAACAAATTTTCCTAATCTTTCTGTTCAAGCGCCATCTAC” was run?
A: 0.273 RPM ratio (pull-down/input)

Q: With “GATGATTGTTCTCCCAGCTGATGAATTGTATTTATCGAGTAAACAAATTTTCCTAATCTTTCTGTTCAAGCGCCATCTAC” as the sequence, how does the binding signal read?
A: 6.83 RPM ratio (pull-down/input)

Q: With “GATGATTGTTCTCCCAGCTGATGAATTGTTTTCCTCGAGTAAACAAATTTTCCTAATCTTTCTGTTCAAGCGCCATCTAC” as the sequence, how does the binding signal read?
A: 4.78 RPM ratio (pull-down/input)

Q: For “GATGATTGTTCTCCCAGCTGATGAATTTAAGGTGTCGAGTAAACAAATTTTCCTAATCTTTCTGTTCAAGCGCCATCTAC”, which binding signal is on record?
A: 0.772 RPM ratio (pull-down/input)

Q: With “GATGATTGTTCTCCCAGCTGATGAATTTTTCGCATCGAGTAAACAAATTTTCCTAATCTTTCTGTTCAAGCGCCATCTAC” as the sequence, how does the binding signal read?
A: 0.898 RPM ratio (pull-down/input)

Q: With “GATGATTGTTCTCCCAGCTGATGAATTGCCATCATCGAGTAAACAAATTTTCCTAATCTTTCTGTTCAAGCGCCATCTAC” as the sequence, how does the binding signal read?
A: 1.56 RPM ratio (pull-down/input)

Q: With “GATGATTGTTCTCCCAGCTGATGAATTTGAGTAGTCGAGTAAACAAATTTTCCTAATCTTTCTGTTCAAGCGCCATCTAC” as the sequence, how does the binding signal read?
A: 0.778 RPM ratio (pull-down/input)

Q: “GATGATTGTTCTCCCAGCTGATGAATTATTCTGCTCGAGTAAACAAATTTTCCTAATCTTTCTGTTCAAGCGCCATCTAC” was tested. Which binding signal did it give?
A: 0.328 RPM ratio (pull-down/input)

Q: How did the binding signal turn out when “GATGATTGTTCTCCCAGCTGATGAATTATTCATCTCGAGTAAACAAATTTTCCTAATCTTTCTGTTCAAGCGCCATCTAC” was run?
A: 0.399 RPM ratio (pull-down/input)

Q: Which binding signal does the source give for “GATGATTGTTCTCCCAGCTGATGAATTAGTAAACTCGAGTAAACAAATTTTCCTAATCTTTCTGTTCAAGCGCCATCTAC” here?
A: 1.08 RPM ratio (pull-down/input)

Q: For “GATGATTGTTCTCCCAGCTGATGAATTCCGCAATTCGAGTAAACAAATTTTCCTAATCTTTCTGTTCAAGCGCCATCTAC”, which binding signal is on record?
A: 4.91 RPM ratio (pull-down/input)

Q: For “GATGATTGTTCTCCCAGCTGATGAATTTGATTGCTCGAGTAAACAAATTTTCCTAATCTTTCTGTTCAAGCGCCATCTAC”, which binding signal is on record?
A: 5.45 RPM ratio (pull-down/input)

Q: How did the binding signal turn out when “GATGATTGTTCTCCCAGCTGATGAATTTGCGTATTCGAGTAAACAAATTTTCCTAATCTTTCTGTTCAAGCGCCATCTAC” was run?
A: 4.16 RPM ratio (pull-down/input)

Q: Which binding signal does the source give for “GATGATTGTTCTCCCAGCTGATGAATTAGAGCCCTCGAGTAAACAAATTTTCCTAATCTTTCTGTTCAAGCGCCATCTAC” here?
A: 0.358 RPM ratio (pull-down/input)

Q: Which binding signal does the source give for “GATGATTGTTCTCCCAGCTGATGAATTAGCCTCCTCGAGTAAACAAATTTTCCTAATCTTTCTGTTCAAGCGCCATCTAC” here?
A: 1.57 RPM ratio (pull-down/input)

Q: Which binding signal does the source give for “GATGATTGTTCTCCCAGCTGATGAATTTTGTTATTCGAGTAAACAAATTTTCCTAATCTTTCTGTTCAAGCGCCATCTAC” here?
A: 7.33 RPM ratio (pull-down/input)

Q: Which binding signal does the source give for “GATGATTGTTCTCCCAGCTGATGAATTGTCTTACTCGAGTAAACAAATTTTCCTAATCTTTCTGTTCAAGCGCCATCTAC” here?
A: 0.469 RPM ratio (pull-down/input)

Q: “GATGATTGTTCTCCCAGCTGATGAATTTACTTCTTCGAGTAAACAAATTTTCCTAATCTTTCTGTTCAAGCGCCATCTAC” was tested. Which binding signal did it give?
A: 0.632 RPM ratio (pull-down/input)

Q: “GATGATTGTTCTCCCAGCTGATGAATTGAGCAGCTCGAGTAAACAAATTTTCCTAATCTTTCTGTTCAAGCGCCATCTAC” was tested. Which binding signal did it give?
A: 1.12 RPM ratio (pull-down/input)

— PMC12820563, “FoxP3 forms a head-to-head dimer in vivo and stabilizes its multimerization on adjacent microsatellites”
